Compound activity deposited in PubChem BioAssay by National Center for Advancing Translational Sciences (NCATS).
CHX counter: Cycloheximide Counterscreen for Small Molecule Inhibitors of Shiga Toxin | max response, % | 300,000 compounds, 12% hits | cell reporter, cycloheximide protein synthesis inhibition counterscreen | AID 2314, 2010; in the data active = max response mostly above about 13%, no sharp cut-off; inactive = mostly below about 14%; also: read at 38.3 µM for the half of the compounds with a filed dose; 0% is about no effect
AMA1 RON2 block: qHTS for Inhibitors of AMA1-RON; Towards Development of Antimalarial Drug Lead: Primary Screen. 360,000 compounds, 0.2% hits. AID 720542, 2013. Plasmodium falciparum AMA1 (3D7) - RON2 peptide interaction. AlphaScreen AMA1-biotinylated RON2 peptide binding. Potency, µM (series often up to 58.2 µM), for inactives: at the highest dose activity change, negative = inhibition, usual class: inhibitors; active = well fitted inhibition curve with a large enough effect; inconclusive = small, poorly fitted or top-dose-only effect; inactive = no such curve, though single readings can be large or run the other way;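 also: potency is read from the fitted curve at half-maximal effect; 0% = vehicle wells and -100% = peptide control; nearly all actives have a fitted effect of over 45% in size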
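AMA1 (3D7) with his tag at 25 nM final met compounds first, then biotinylated RON2 peptide at 25 nM; detection used donor plus acceptor beads, 10 µg/mL apiece, read by AlphaScreen after 30 min at room temperature.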
Shiga toxin inh: A qHTS for Small Molecule Inhibitors of Shiga Toxin | inhibition, % at 38.7 µM | 290,000 compounds, 9.2% hits | AID 2315, 2010 | Vero cells, Shiga toxin protein synthesis inhibition reporter; in the data active = inhibition mostly above about 28%, no sharp cut-off; inactive = mostly below about 43%; also: 0% is about no effect
LASV entry inh: qHTS for Inhibitors of binding or entry into cells for Lassa Virus; Potency, µM (doses to about 37.9 µM), for inactives: top-dose activity change, negative = inhibition, usual class: inhibitors; 300,000 compounds, 1.2% hits; Lassa virus pseudotype entry inhibition, cell reporter; calls by dose curve; tested in HEK293 cells; also: potency is read from the fitted curve at half-maximal effect; % is scaled to controls: 0 for no effect and ±100 for the full control effect; nearly all actives have a fitted effect of over 50% in size
MARV entry inh: qHTS for inhibitors of binding or entry into cells for Marburg Virus; Marburg virus pseudotyped entry inhibition, cell reporter; Potency, µM (series often up to 37.8 µM), without a hit: at the top dose activity change, negative = inhibition, most hits filed as inhibitors; 300,000 compounds, 1.8% hits; AID 540276, 2011; calls by dose curve; tested in HEK293 cells; also: potency is read from the fitted curve at half-maximal effect; % is scaled to controls: 0 for no effect and ±100 for the full control effect
Starred values were filed as active, the others as inactive; ? = inconclusive; . = no result shown; [ ] = another dose, or the depositor's remark. Shown is part of a subset that was picked to be rich in hits.

SMILES	CHX counter	AMA1 RON2 block	Shiga toxin inh	LASV entry inh	MARV entry inh
Cc1ccc(C)c(NC(=O)COC(=O)COc2cccc3c2OC(C)(C)C3)c1	.	-5.4%	.	3.1%	27.7%
CN(C)S(=O)(=O)c1cccc(NC(=O)CN2C(=O)NC3(CCc4ccccc4C3)C2=O)c1 (stereo not given)	0.7	0.4%	-4.2	-0.1%	-18.3%
CCOC(=O)c1c(C)c(C(=O)Nc2cc(OC)ccc2OC)c(C)n1CC	1.1	?	-9.1	?	-27.1%
COc1ccccc1N(CC(=O)NCc1ccco1)S(=O)(=O)c1ccc(C)cc1	-2.4	-20.6%	5.6	20.5%	1.3%[46.1 µM]
CC(=O)Nc1ccc2nc(NC(=O)c3ccc([N+](=O)[O-])s3)sc2c1	14.9	.	25.7	.	.
Fc1ccc(Nc2nc3ccccc3s2)cc1	39.6*	2.7%	119.7*	-10.9%	?
CCCN1CCN(c2cc3c(cc2F)c(=O)c(S(=O)(=O)c2ccc(CC)cc2)cn3CC)CC1	.	.	.	-17.0%[46.1 µM]	.
CC(C)(C)n1cnc2cc(NC(=O)c3ccc(Cl)cc3)ccc21	32.6*	-6.3%	91.6*	?	?
CCN1CCC(O)(/C=C/c2ccc(C(C)C)cc2)C(C(=O)/C=C/c2ccc(C(C)C)cc2)C1 (stereo not given)	.	-24.6%	.	14.1µM*	?
CCOC(=O)c1ccccc1NC(=O)c1cc2c(s1)-c1ccccc1SC2	.	.	.	7.2%[46.1 µM]	?
Cc1cc(F)ccc1NC(=O)Nc1ccc2c(c1)OCO2	11.9*	12.9%	10.5	.	.
O=C1c2ccccc2-c2nc3ccccc3cc21	34.4*	-2.2%	69.4*	?	?
Cc1sc(NC(=O)c2ccccc2)c(C#N)c1-c1ccccc1	42.6*	-4.0%	26.1*	?	-35.8%
CC1CCN(C(=O)Nc2cccc(NC(=O)N3CCC(C)CC3)c2)CC1	8.1	-9.7%	7.6	-0.4%	36.9%
Cc1ccc(C(=O)OCC(=O)N2CCC(C)CC2)cc1S(=O)(=O)N1CCOCC1	.	-8.1%	.	.	.
COc1ccc(Nc2ccc3c(c2)=NC2(CCCCC2)[N+]=3[O-])cc1	26.1*	-26.2%	58.9*	?	?
COc1cc(CNc2ccccc2SC)cc(OC)c1OC	-2.0	-10.7%	-10.7	-15.9%	?
CC1CCCCN1C(=O)CSc1nnc(-c2ccc(Cl)s2)o1 (stereo not given)	27.9*	-4.6%	88.4*	5.7%	28.4%
O=C(NC1=NCCS1)Nc1ccccc1	35.9*	-9.0%	65.0*	-23.4%	?
C=CCc1ccc(OCC(O)COCC)c(OC)c1 (stereo not given)	35.6*	-8.2%	127.5*	12.2%	-13.8%
C=CCSc1n[nH]c(-c2ccccc2)n1	30.4*	8.1%	50.6*	11.4%	?
Nc1c(C(=O)Nc2ccc(C(=O)O)cc2)sc2nc3c(cc12)CCCC3	.	.	.	?	24.7%[46.1 µM]
CCCCOc1ccc(C2=NNC(=O)CC2)cc1	14.8	17.0%	40.3*	3.9%	-5.4%
Nc1nonc1-c1nc2cnccc2n1C1CCCCC1	.	.	.	-15.1%	.
CC(C)CN1C(=O)c2ccc(NC(=O)c3ccco3)cc2C1=O	48.6*	4.1%	61.2*	26.8%	?
SMILES	CHX counter	AMA1 RON2 block	Shiga toxin inh	LASV entry inh	MARV entry inh
O=c1oc2ccccc2c(O)c1C=NCc1ccccn1	7.9	-9.5%	7.9	?	-11.9%
O=C(Nc1ccccc1)Nc1nnc(-c2ccccc2)o1	5.8	4.6%	0.8	-3.7%	-9.3%
Cc1ccsc1/C=C(/C#N)C(=O)NCc1ccccc1	12.4*	1.4%	26.8	1.3%	-1.6%
CC(=O)N1c2ccccc2[C@H](C)[C@H]1C	.	6.4%	.	.	.
CCC(=O)Nc1ccc(NC(=O)c2ccc3c(c2)OCO3)cc1	9.1	1.9%	23.6	-5.4%	?
Cc1ccc(SC2CCN(C(=O)C3CCC(=O)N(C4CC4)C3)CC2)cc1 (stereo not given)	27.3	2.7%	49.5*	.	.
C=CC[C@@H]1C=CC(ON=C(C)CCC(=O)OC[C@H]2O[C@H](C#Cc3ccccc3)C=C[C@H]2Oc2ccc(C)cc2)[C@H](CO)O1 (stereo not given in full)	.	.	.	.	29.4%[14.2 µM]
Nc1nnc(SCC(=O)c2ccco2)s1	-2.4	31.2%	16.7	1.6%	-7.3%
COC(=O)c1[nH]c2ccc(Cl)cc2c1NC(=O)Oc1ccccc1	40.0*	20.6%	56.0*	?	-0.8%
CN(C)/C=C(\C#N)C(=O)Nc1ccc(F)cc1	15.7*	-0.7%	50.3*	-1.2%	?
Cc1cccc(NC(=O)COC(=O)CC2CCCC2)c1C	.	-5.2%	.	19.1%	-0.3%[46.1 µM]
COc1cccc(N=Nc2ccc(O)c3ncccc23)c1	12.8*	-46.4%	88.7*	?	?
CC(=O)c1ccc(NC(=O)CCCC(=O)c2ccccc2)cc1	-4.0	-15.3%	-16.0	.	.
CCOC(=O)c1cccnc1SCC(=O)N(CC)c1cccc(C)c1	-6.8	6.9%	-10.5	-2.9%[46.1 µM]	-5.0%
O=C(Nc1ccccc1)N(O)c1ccc(Cl)cc1	48.7*	-9.2%	98.3*	30.0%	?
CCC(=O)Nc1ccc(C)cc1-c1nc2ccccc2n(CC(=O)c2ccc(C)cc2)c1=O	.	.	.	-18.8%[46.1 µM]	-0.3%[46.1 µM]
CC1(C(=O)Nc2nccs2)CCN1C(=O)CC(c1ccccc1)c1ccccc1 (stereo not given)	.	-5.6%	.	.	.
CCN(CC)S(=O)(=O)c1ccc(C(=O)Nc2ccc3c(c2)OCCO3)cc1	20.2*	0.3%	38.3	?	7.4%
Cc1cccc(NC(=O)c2ccc(CN3CCN(Cc4ccccc4)CC3)cc2)c1	27.2*	-15.7%	36.0	-0.7%	2.9%[46.1 µM]
CC1=CC(=O)C(C(C)=Nc2ccccc2[N+](=O)[O-])C(=O)O1 (stereo not given)	.	6.3%	.	?	0.6%
CCN1CCN(Cc2ccc(NC(=O)Nc3ccccc3Cl)cc2)CC1	46.7*	-2.0%	97.0*	17.3%	?
COc1ccc(NC(=O)CCC(=O)N2CCC(c3ccccc3)=N2)cc1S(=O)(=O)N1CCCCC1	.	14.6%	.	.	.
COc1ccc(-c2nc3ccccc3s2)cc1NC(=O)COc1cccc(C)c1	54.0*	.	71.2*	-14.5%[46.1 µM]	19.7%[46.1 µM]
Cc1ccc(S(=O)(=O)C2(C(=O)Nc3ccc(C(C)C)cc3)CC2)cc1	49.7*	-2.1%	82.7*	?	?
CS(=O)(=O)n1nc(-c2ccco2)nc1NCc1ccccc1Cl	.	.	.	24.2%[46.1 µM]	-1.3%[46.1 µM]
CC(=O)c1ccc(NC(=O)CSCCO)cc1	21.0*	-7.1%	81.0*	15.1%	19.9%
COc1ccc(NC(=S)NC(=O)c2ccc(Br)o2)cc1	67.1*	54.3%	96.4*	.	.
O=C(Nc1ccc2c(c1)OC1(CCCC1)O2)C1CC1	17.0*	-4.2%	41.8	-0.5%	4.6%
CCOc1ccc(/C=N/NC(=O)Cc2cccs2)cc1	43.7*	0.8%	91.1*	?	?
COc1ccc(C(=O)/C=C/Nc2cccc(O)c2)cc1	-1.5	10.8%	-12.4	22.6%	3.1%
